We go through 40 molecules from PubChem BioAssay (NCI).

Test [1] is described as follows: NCI Yeast Anticancer Drug Screen. Data for the rad50 strain (AID 155).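 Further: 0% = growth of vehicle-only cultures of the same strain.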 To be noted: S. cerevisiae rad50 strain growth inhibition; at 50.0 µM; hits give high values. An outline of the steps:
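Growth of the mutant yeast was measured after compound exposure and referenced to vehicle-treated cultures.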

Test [2] is described as follows: NCI Yeast Anticancer Drug Screen. Data for the mec2-1 strain (AID 157). To be noted: S. cerevisiae mec2-1 strain, at 50.0 µM, hits give high values. An outline of the steps: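 Yeast mec2-1 mutant treated with compound. Readout: growth inhibition vs vehicle controls.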
A short description of test [3]: NCI Yeast Anticancer Drug Screen. Data for the sgs1 mgt1 strain (AID 161).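 Further: 0% = growth of cultures given vehicle only.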 To be noted: S. cerevisiae sgs1 mgt1 strain, at 50.0 µM, hits give high values. An outline of the steps: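 Test agents were incubated with a DNA-repair-mutant yeast strain. Growth was then read and compared against vehicle-treated controls.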
A short description of test [4]: NCI Yeast Anticancer Drug Screen. Data for the cln2 rad14 strain (AID 165).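 Further: 0% = growth equal to vehicle treated cultures.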 To be noted: S. cerevisiae cln2 rad14 strain, at 50.0 µM, hits give high values. An outline of the steps: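 cln2 rad14 yeast strain; compound exposure; growth inhibition read vs vehicle controls.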
The nature of test [5]: NCI Yeast Anticancer Drug Screen. Data for the bub3 strain (AID 167). As to conditions: S. cerevisiae bub3 mutant strain, at 50.0 µM, hits give high values. Put shortly:
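Whole-cell yeast assay. The mutant strain was incubated with compounds, and growth inhibition was determined by comparison with vehicle-treated cells.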

The nature of test [6]: NCI Yeast Anticancer Drug Screen. Data for the mlh1 rad18 strain (AID 175). As to conditions: S. cerevisiae mlh1 rad18 strain growth inhibition; at 50.0 µM; hits give high values. An outline of the steps: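 Yeast w/ defined DNA-repair lesions; compound exposure; growth vs vehicle controls → % inhibition.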

Molecules are shown by their SMILES. This is part of a sample that, as a whole, favours compounds with a hit. Of some 79,000 tested, about 15% had one in any assay. A number with no mark means an inactive call. Calls of active or inactive are those of the source. No stated cut-off is given here; in the data, active means growth inhibition above about 70%; inactive means the rest.

Take `CCOC(=O)/C=C(\C)c1ccc(Cl)cc1`: the growth inhibition in test [1] is 4.4%; in test [2], -18.6%; in test [3], -1.6%; in test [4], 3.8%; in test [5], -10.1%; in test [6], 14.7%.
Regarding `COc1cc(C(=O)C[n+]2ccccc2)ccc1O`, the growth inhibition in test [1] was 95.3% (active); in test [2], 86.2% (active); in test [3] it was 84.5% (active); in test [4], 97.2% (active); in test [5] it was 97.7% (active); in test [6], 99.5% (active).
As for `O=C(Cc1c[nH]c2ccccc12)N/N=C/c1ccccc1[N+](=O)[O-]`, the growth inhibition in test [1] is 18.9%; in test [2], -4.75%; in test [3], 10.1%; in test [4], 1.1%; in test [5] it was 14.7%; in test [6] it was 17.3%.
In the case of `CC(C)(C)CI`, the growth inhibition in test [1] was 15.6%; in test [2] it was 3.85%; in test [3], 7.65%; in test [4], 4.9%; in test [5], -11.2%; in test [6], -35.3%.
As for `O=C(Nc1ccccc1O)c1ccc(Cl)c(Cl)c1`, the growth inhibition was -7.6% in test [1]; 32% in test [2]; 33.2% in test [3]; -23.2% in test [4]; 49% in test [5]; 36.2% in test [6].
Take `COC(=O)Nc1cn2cc(C(=O)c3cccs3)ccc2n1`: the growth inhibition in test [1] is -2.5%; in test [2], -21.5%; in test [3], -9.95%; in test [4], -10.5%; in test [5] it was -42%; in test [6], -53.2%.
For `CCOC(=O)NNC(=O)NC12CC3CC(CC(C3)C1)C2`, the growth inhibition is -16.7% in test [1]; -7.7% in test [2]; 5.6% in test [3]; -24.6% in test [4]; -3.85% in test [5]; 1.75% in test [6].
With `Cc1ccc(N=Nc2ccc(C)cc2NC(=O)Nc2cc(C)ccc2C)cc1`, the growth inhibition is -3.7% in test [1]; 8.05% in test [2]; 27% in test [3]; -10.9% in test [4]; 26.1% in test [5]; -10.4% in test [6].
In the case of `CCC(O)(CC)Cc1ccc(Cl)cc1`, the growth inhibition in test [1] was -1%; in test [2] it was -9.55%; in test [3] it was -0.4%; in test [4], -12.2%; in test [5] it was -12.4%; in test [6] it was -6.65%.
For `Oc1ccccc1/C=N/Nc1nc(N/N=C/c2ccccc2O)nc(N/N=C/c2ccccc2O)n1`, the growth inhibition was 25.3% in test [1]; 20.5% in test [2]; 27.4% in test [3]; 16.9% in test [4]; -6.7% in test [5]; 15.9% in test [6].
As to `C=C(C)C(=O)OC1C/C(CO)=C\C(O)C/C(C)=C/C2OC(=O)C(=C)C21` (stereo not given), the growth inhibition was 55% in test [1]; 31.1% in test [2]; 33.7% in test [3]; 48% in test [4]; 41.5% in test [5]; -46.7% in test [6].
Turning to `CC(O)CN=Cc1ccccc1` (stereo not given), the growth inhibition in test [1] was -16.6%; in test [2], 21.9%; in test [3] it was -11.2%; in test [4], -41.4%; in test [5], -11.5%; in test [6], -18.8%.
As for `CCOC(=O)C1C(=O)CC(=O)C(C(=O)OCC)C1C1CC=CCC1` (stereo not given), the growth inhibition in test [1] is 51%; in test [2] it was 69.5%; in test [3] it was 78.5% (active); in test [4] it was 38.7%; in test [5], 70.7% (active); in test [6], 78.5% (active).
Turning to `CS(=O)(=O)N1C=CC2C(C=C1)C1(c3ccccc3)OC2(c2ccccc2)c2ccccc21` (stereo not given), the growth inhibition in test [1] was -9.75%; in test [2] it was -9.25%; in test [3], 0.35%; in test [4], -39.7%; in test [5] it was 2.95%; in test [6], -19.5%.
For the molecule `CCN(CC)CCOC(=O)CCC(C)=O`, the growth inhibition in test [1] is 6.35%; in test [2], -31.5%; in test [3] it was -7.65%; in test [4] it was 0.8%; in test [5] it was -9.1%; in test [6], 7.45%.
Take `Cn1ncc2c(NN)nc(Cl)nc21`: the growth inhibition is 8.6% in test [1]; -18.7% in test [2]; -4.55% in test [3]; -18.4% in test [4]; -14.8% in test [5]; 7% in test [6].
On to `OCCCC1CCN(CCO)CC1`, for which the growth inhibition in test [1] is -22.2%; in test [2] it was -27.5%; in test [3], -18.8%; in test [4], 1.3%; in test [5], -8.7%; in test [6], -10.3%.
On to `Cc1ccccc1N(C)S(=O)(=O)c1ccccc1[N+](=O)[O-]`, for which the growth inhibition in test [1] was -12%; in test [2], -41.5%; in test [3], 8.45%; in test [4], -5.6%; in test [5], 20.2%; in test [6], -10.2%.
On to `CSc1ccccc1C(C)(C)O`, for which the growth inhibition in test [1] is 24.6%; in test [2], -2.55%; in test [3] it was 3.35%; in test [4] it was -29.8%; in test [5], -1.4%; in test [6], 26.4%.
Regarding `O=C(Nc1ccc(NC(=O)Nc2cc(C(F)(F)F)ccc2Oc2ccc(Cl)c(Cl)c2)cc1)Nc1cc(C(F)(F)F)ccc1Oc1ccc(Cl)c(Cl)c1`, the growth inhibition in test [1] is -28.2%; in test [2], -45.4%; in test [3], -13.4%; in test [4], -23.2%; in test [5], -35.1%; in test [6], -19.7%.
For `Brc1cccc(N=NN2CCCC2)c1`, the growth inhibition was 14.7% in test [1]; 25.4% in test [2]; 28.9% in test [3]; 9.6% in test [4]; 7.7% in test [5]; 47.1% in test [6].
Take `CC(=O)NC(=O)NC1=NCCC(=O)N1CCc1c[nH]c2ccccc12`: the growth inhibition was 4.35% in test [1]; -29% in test [2]; -6.3% in test [3]; 6.25% in test [4]; -19.1% in test [5]; 7.2% in test [6].
Take `COc1ccc(C2OCC3(O)C(c4ccc(OC)c(OC)c4)OCC23)cc1OC` (stereo not given): the growth inhibition in test [1] is -0.85%; in test [2], -3.15%; in test [3], -1.35%; in test [4], 19.4%; in test [5], -9.8%; in test [6] it was 6.85%.
As for `COc1ccc(CC2c3cc(OC)c(OC)cc3CCN2C(=O)OCc2ccccc2)cc1OC` (stereo not given), the growth inhibition in test [1] was 25.3%; in test [2] it was -4.1%; in test [3], 2.35%; in test [4], 19.6%; in test [5], 8.65%; in test [6], 12.1%.
Consider `O=[N+]([O-])c1ccc(/C=C/c2cc(-c3ccccc3)nc3ccc4ccccc4c23)cc1`, for which the growth inhibition in test [1] is -11.1%; in test [2] it was 5.1%; in test [3], 9.9%; in test [4], 3.2%; in test [5], -11.9%; in test [6], 4.5%.
In the case of `O=C1c2ccccc2C(=O)c2c1c([N+](=O)[O-])c1c(c2[N+](=O)[O-])OCO1`, the growth inhibition in test [1] was 7.15%; in test [2] it was 0.15%; in test [3] it was 21.8%; in test [4], -0.15%; in test [5] it was 14.1%; in test [6], 31.2%.
`Cc1cc(S(=O)(=O)Cl)ccc1Cl`: the growth inhibition in test [1] is 14.6%; in test [2] it was 1.3%; in test [3], -0.6%; in test [4], -29.2%; in test [5], 9.05%; in test [6], 7.6%.
In the case of `CCOc1c(N=Nc2ccc([N+](=O)[O-])cc2)c(C)nn1C(N)=S`, the growth inhibition in test [1] was -8%; in test [2], 8.05%; in test [3], 15.3%; in test [4], -27.4%; in test [5], 13.1%; in test [6] it was 15.9%.
Turning to `NNC(=O)C(CSC(c1ccccc1)(c1ccccc1)c1ccccc1)NC(=O)OCc1ccccc1` (stereo not given), the growth inhibition in test [1] is 87.1% (active); in test [2] it was 86% (active); in test [3], 94.8% (active); in test [4], 83.6% (active); in test [5] it was 89% (active); in test [6], 95.2% (active).
As for `CNC(=O)Nc1ccc(OC)cc1OC`, the growth inhibition in test [1] was 3%; in test [2], -6.2%; in test [3], -8.35%; in test [4], -66.5%; in test [5], 3.2%; in test [6], -18.6%.
Turning to `O=[N+]([O-])c1ccccc1N=N/C(Cc1ccccc1)=N\Nc1ccccc1`, the growth inhibition is 10.8% in test [1]; 19.9% in test [2]; -8.25% in test [3]; 11.6% in test [4]; -12.6% in test [5]; -17.8% in test [6].
`O=C(NC1C=Nc2ccc([N+](=O)[O-])cc2NC1=O)c1ccc(Cl)cc1` (stereo not given): the growth inhibition in test [1] is 13.2%; in test [2] it was 7.8%; in test [3], 7.35%; in test [4], -18%; in test [5], -1.85%; in test [6], -8.5%.
Consider `COC(=O)c1nnn(-c2cccc(Cl)c2)c1N`, for which the growth inhibition in test [1] is 3.7%; in test [2], -6.1%; in test [3], -0.25%; in test [4], 15.7%; in test [5], -26.9%; in test [6], 20.4%.
`CC(=O)OC1(C)N=NC2(CCCCC2)O1` (stereo not given): the growth inhibition in test [1] is 3.45%; in test [2], -22.4%; in test [3] it was -37.1%; in test [4] it was 7.5%; in test [5], -12.1%; in test [6], -12.3%.
As for `CCOc1ccccc1/C=C(/C#N)C(N)=O`, the growth inhibition in test [1] is 10.8%; in test [2], -0.5%; in test [3], -26.6%; in test [4], -29.9%; in test [5] it was -50.4%; in test [6], -1.3%.
For the molecule `O=C(O)O.O=C(O)O.O=C(O)O.[Co]`, the growth inhibition in test [1] was -9.35%; in test [2], 38.3%; in test [3], -2.75%; in test [4], -11.6%; in test [5], 8.65%; in test [6] it was -5.05%.
For `COc1ccc(/C=C2\SC(c3ccc(OC)cc3)N(NC(=O)Cc3ccccc3)C2=O)cc1` (stereo not given), the growth inhibition in test [1] was -14.2%; in test [2], -34.8%; in test [3], -6.9%; in test [4], -63.2%; in test [5] it was 1.1%; in test [6], 1.15%.
Consider `Cc1cc(C)n(/N=C/c2ccccc2[N+](=O)[O-])c(=O)c1C#N`, for which the growth inhibition is 4.65% in test [1]; 9.4% in test [2]; -2.75% in test [3]; -0.25% in test [4]; -2.35% in test [5]; -6.85% in test [6].
For `O=C(/C=C(\c1ccccc1)C1C2C=CC(C2)C1c1ccccc1)c1ccccc1` (stereo not given), the growth inhibition in test [1] is 61.6%; in test [2] it was 64.2%; in test [3], 91.7% (active); in test [4], 49%; in test [5], 75.2% (active); in test [6], 88.8% (active).
Regarding `OC[C@@H](O)[C@H]1NC[C@@H](O)[C@H]1O`, the growth inhibition was -45.1% in test [1]; -57.1% in test [2]; -50.1% in test [3]; 7.7% in test [4]; -26.1% in test [5]; -17.9% in test [6].
